Hits are enriched below; roughly 1.4% of the tested compounds scored in any of these assays.
SARS PLpro yeast – inhibitors of SARS-CoV papain-like protease in yeast | S. cerevisiae expressing SARS-CoV PLpro, growth rescue | Potency, µM (top dose mostly 32.9 µM), inactives show at the highest dose activity, positive = growth rescue, hits mostly activators | 330,000 tested, 0.19% active | AID 485353; calls by dose curve; further: 0% is about no effect; nearly all actives have a fitted effect of over 55% in size
AmpC no deterg – blocks E. coli AmpC beta-lactamase in detergent-free assay | P00811 | AmpC nitrocefin hydrolysis, absorbance 480 nm, 0.0001% Triton | Potency, µM (series often up to 57.1 µM), inactives show top-dose activity change, negative = inhibition, most hits filed as inhibitors | 330,000 tested, 0.52% active;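 further: plate controls were no compound for no effect and no enzyme for full effect; nearly all actives have a fitted effect of over 20% in size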
Target sequence (P00811 whole entry, looked up): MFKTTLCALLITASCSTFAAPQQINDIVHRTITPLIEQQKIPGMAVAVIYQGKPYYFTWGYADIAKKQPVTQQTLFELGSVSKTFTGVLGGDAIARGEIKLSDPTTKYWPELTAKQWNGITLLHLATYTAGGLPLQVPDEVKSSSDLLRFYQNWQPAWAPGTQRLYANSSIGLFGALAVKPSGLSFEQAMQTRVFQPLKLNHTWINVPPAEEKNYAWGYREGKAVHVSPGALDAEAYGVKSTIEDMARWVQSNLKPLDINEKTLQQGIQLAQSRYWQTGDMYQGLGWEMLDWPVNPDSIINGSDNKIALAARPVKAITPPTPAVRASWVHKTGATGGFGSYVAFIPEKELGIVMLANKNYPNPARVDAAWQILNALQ
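20 mM phosphate pH 7.0 + 0.01% (detergent screen) or 0.0001% Triton X-100; 5.3 nM AmpC reagent; cpd preinc 15 min RT; nitrocefin (800 uM stock) to start; A480 q20 s × 4 min; Activity was normalised to no-enzyme and no-compound control wells.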
AMA1-RON2 inh – inhibitors of Plasmodium falciparum AMA1-RON2 interaction; 360,000 tested, 0.2% active; Potency, µM (titrated, usually from 58.2 µM), for the others: top-dose activity change, negative = inhibition, most hits filed as inhibitors; AlphaScreen AMA1-biotinylated RON2 peptide binding;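 further: 0% = vehicle wells and -100% = peptide control; nearly all actives have a fitted effect of over 45% in size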
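AMA1 (3D7) with his tag at 25 nM final met compounds first, then biotinylated RON2 peptide at 25 nM; detection used donor plus acceptor beads, 10 µg/mL apiece, read by AlphaScreen after 30 min at room temperature.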
AmpC detergent – AmpC beta-lactamase inhibition with detergent present; AmpC hydrolysis of nitrocefin, absorbance 480 nm, 0.01% Triton; P00811; AID 485294; 370,000 tested, 0.041% active; Potency, µM (top dose mostly 114 µM), for the others: at the top dose activity change, negative = inhibition, actives largely listed as inhibitors;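 further: 0% = no-compound wells and -100% = no-enzyme wells; nearly all actives have a fitted effect of over 25% in size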
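20 mM phosphate pH 7.0 + 0.01% (detergent screen) or 0.0001% Triton X-100; 5.3 nM AmpC reagent; cpd preinc 15 min RT; nitrocefin (800 uM stock) to start; A480 q20 s × 4 min; Activity was normalised to no-enzyme and no-compound control wells.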
VACV mCherry inh – inhibitors of vaccinia virus infection (mCherry reporter signal). Vaccinia virus mCherry reporter infection, fluorescence. 310,000 tested, 0.63% active. Potency, µM (highest dose often 36.5 µM), without a hit: at the highest dose activity change, negative = inhibition, most hits filed as inhibitors; calls by dose curve; tested in A549 cells; further: on the % scale 0 is the no-effect control and ±100 the full control effect; nearly all actives have a fitted effect of over 35% in size
VACV Venus inh – vaccinia inhibition (Venus reporter) | Vaccinia virus Venus reporter expression, fluorescence | Potency, µM (highest dose often 36.5 µM), inactives show at the highest dose activity change, negative = inhibition, usual class: inhibitors | 330,000 tested, 0.46% active; calls by dose curve; tested in A549 cells; further: on the % scale 0 is the no-effect control and ±100 the full control effect; nearly all actives have a fitted effect of over 30% in size
Starred values were filed as active, the others as inactive; i = inactive; ? = inconclusive; / = no result shown; [ ] = remark or other dose. Unless noted, the call rests on the fitted dose curve; in most records, active means well fitted curve in the direction sought with a large enough effect; inconclusive means small, poorly fitted or top-dose-only effect, or another doubt; inactive means no such curve, though single readings can be large; an effect the other way counts as inactive or inconclusive. Potency means the concentration at half of the fitted maximal effect.

SMILES | SARS PLpro yeast | AmpC no deterg | AMA1-RON2 inh | AmpC detergent | VACV mCherry inh | VACV Venus inh
CCOC(=O)N1CCN(C(=O)CSc2nnc(-c3cccc(Cl)c3)o2)CC1 | 7% | 0% | 13% | ? | 5.6µM* | ?
CCn1c(-c2ccccc2F)nc2cc(NC(C)=O)cc(C(=O)NCc3ncc(C)[nH]3)c21 | / | / | / | / | i | -12%
Cc1cc(N2CCN(C)CC2)n2nc(-c3ccc(Cl)cc3)nc2n1 | -1% | -2% | 11% | ? | 7.9µM* | ?
CCCCC(=O)Nc1nc(C)c(-c2csc(Nc3cc(OC)ccc3OC)n2)s1 | -7% | -32% | -7% | -2% | 1.1µM* | ?
O=C(NC1=C(Nc2ccc(Cl)cc2)C(=O)c2ccccc2C1=O)c1ccccc1 | 10% | -29% | -5% | 1% | 28µM* | ?
Cc1ccccc1NC(=O)CN1C(=O)NC2(CCc3ccccc32)C1=O (stereo not drawn) | 1% | -2% | 5% | ? | / | /
Nc1nc(SCC(=O)Nc2ccccc2)nc2nc3c(cc12)CCCC3 | -11% | 16µM* | 0% | -4% | -24% | ?
OC(COc1ccc2ccccc2c1)CN1CCN(c2ccc(F)cc2)CC1 (stereo not drawn) | -4% | 40µM* | 7% | ? | 22% | 3%
CCCCCCN1C[C@H](n2cc(-c3ccc(F)cc3)nn2)[C@@H](O)C[C@@H]1c1ccc(C)cc1 | / | / | -4% | / | 28µM* | ?
CC(=O)c1cc(-c2ccccc2)n(CC(=O)Nc2ccc(C)c(C)c2)c1C | 4% | 11µM* | 1%[11.6 µM] | 2% | -19% | ?
Cc1ccc(NC(=O)COC(=O)c2ccccc2Nc2ccccc2)cc1 | 12% | 25µM* | 14% | -2% | -3% | -24%
CC1=C(C(=O)OC(C)C)C(c2cccc([N+](=O)[O-])c2)n2c(cc(=O)[nH]c2=S)N1 (stereo not drawn) | 2% | 35µM* | 34% | -16% | -9% | -6%
CCN1CCN(c2cc(N3CCN(C(=O)c4ccco4)CC3)c3c4c(onc24)-c2ccccc2C3=O)CC1 | -16% | 147% | 22µM* | -13% | -21% | 217%
O=C1C(=C(O)c2ccccc2)C(=O)c2ccccc21 | 0% | -29% | -5% | -12% | -1% | 39%
O=C(Nc1nnc(-c2ccc3c(c2)CCCC3)o1)c1ccccc1 | -20% | -28% | 135% | -11% | 10µM* | ?
COc1ccccc1C1CN(CCNC(=O)c2ccccc2Cl)Cc2ccccc2O1 (stereo not drawn) | / | / | / | / | i | -16%
COc1ccc(CNC(=O)c2ccc3c(c2)CCN3S(=O)(=O)c2ccc(Cl)cc2)cc1 | / | / | / | 17% | -17% | -14%
O=C(NC1CCN(Cc2ccccc2)C1)c1cnn(-c2ncc3c(n2)-c2ccccc2CC3)c1C1CC1 (stereo not drawn) | / | / | / | / | -28% | -6%
O=C(CSc1ccc(-c2ccccn2)nn1)c1ccc([N+](=O)[O-])cc1 | 27% | 3% | 13µM* | 7% | -14% | -4%
Cc1nc(N/N=C/c2ccc(O)cc2)c2cnn(-c3ccccc3)c2n1 | 0% | 16µM* | 0% | -10% | / | /
CCc1ccc(OCC(=O)N(Cc2ccc(C(C)C)cc2)C2CCS(=O)(=O)C2)cc1 (stereo not drawn) | / | / | / | -9% | -12% | -16%
Cc1cc(C)cc(C(=O)Nc2ccc(N3CCCC3)cc2)c1 | 0% | -4%[2.29 µM] | -20% | 5% | -11% | -14%
COc1ccc([C@H]2C[C@H](n3cc(-c4ccc(F)cc4)nn3)[C@@H](O)CN2Cc2cccs2)cc1 | / | / | -7% | / | 8% | -10%
COc1cc2nc(N3CCN(C)CC3)nc(NC(C)C)c2cc1OC | / | / | / | / | -7% | -24%
CC(C)(C)OC(=O)COc1cc(O)c2c(=O)cc(-c3ccccc3)oc2c1 | 24% | -14% | 0% | 1% | / | /
SMILES | SARS PLpro yeast | AmpC no deterg | AMA1-RON2 inh | AmpC detergent | VACV mCherry inh | VACV Venus inh
CCn1c(=O)c2cc(C(=O)N3CCN(c4cccc(OC)c4)CC3)sc2c2ccccc21 | / | / | / | 9% | -13%[7.34 µM] | -8%[7.34 µM]
Cc1cccc2sc(NNC(=O)c3ccc(S(=O)(=O)N4CCCC(C)C4)cc3)nc12 (stereo not drawn) | 8.9µM* | -27% | 52% | ? | ? | ?
CCCN1CCN(C(=O)c2cnn(-c3ncc4c(n3)-c3ccccc3CCC4)c2COC)CC1 | / | / | / | / | -24% | -14%
Cc1cc(Nc2ccccc2)nc(NCc2ccccc2)n1 | -29% | 4% | -1% | -5% | -31% | ?
Cc1nc(CS(=O)(=O)c2ccccc2)cc(Sc2ccc(Cl)cc2)n1 | 0% | 4µM* | -2% | 0% | / | -7%
O=[N+]([O-])c1ccc(/C=C/c2cc(Cl)nc3ccccc23)cc1 | / | / | / | / | -24% | -17%
O=C(COC(=O)c1ccc2ncsc2c1)NC(=O)C1CCCCC1 | / | / | / | / | -9% | -14%
Cc1cc(-c2ccnc(-n3ncc(C(=O)NCC4COCCO4)c3C)n2)c(C)s1 (stereo not drawn) | / | / | / | / | -18% | -4%
CCN(CC)C(=O)[C@H]1C[C@H](CC(=O)NCC23CC4CC(CC(C4)C2)C3)C(=O)N2CCc3c([nH]c4ccc(Cl)cc34)[C@]12C | -15% | -13% | -7% | / | ? | 10µM*
CCn1c2ccccc2c2cc(NC(=O)COc3ccc(OC)cc3)ccc21 | 8% | -23% | -1% | -6% | / | /
COc1ccc(-c2cc(CNC(C)=O)on2)cc1 | 2% | -3% | 2% | -5% | / | -7%
COc1cc2c(NC3CCN(C)CC3)nc(N3CCN(C)CC3)nc2cc1OCCOCCN(C)C | / | / | / | / | -20% | -19%
O=C(CSc1ccc(-c2nc3ccccc3[nH]2)cn1)Nc1ccc2c(c1)OCCO2 | 2% | 0.56µM* | -2% | -3% | -10% | -24%
COc1cc(OC)c(C(=O)NCc2nc(-c3ccccc3)no2)cc1OC | / | / | / | -3% | i | -3%
N#CC1(NC(=O)Cn2ncc(Cl)c(Cl)c2=O)CCCCC1 | -1% | 25µM* | 2% | -13% | ? | ?
COc1ccc(C2CC(c3cccc(Cl)c3)n3nc(N)nc3N2)cc1 (stereo not drawn) | 1% | 0.89µM* | 30% | ? | -3% | -3%
CC1Cc2ccccc2C[N+]1(C)CC(=O)c1ccc(I)cc1 (stereo not drawn) | / | / | / | / | 46% | 10%

Compound activity deposited in PubChem BioAssay by National Center for Advancing Translational Sciences (NCATS).
